Screen size: about 370,000 compounds; about 2,400 (0.65%) were called active. The sample as a whole holds a higher share of actives than the screen did. Unmarked numbers belong to inactive results.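 Rule for the calls: active = inhibition above the screen-wide mean plus 3 SD (cut at about 13% in these data); inactive = the rest.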
Each compound was assayed on HIV-1 integrase (with human LEDGF/p75) (assay: blockers of LEDGF/p75-dependent integrase strand transfer – biochemical, TR-FRET, high throughput, primary screen (AID 743269;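 note: signal is the Cy5 over europium emission ratio at 671 and 618 nm; 0% = plate median of compound wells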)). Conditions: TR-FRET IN-LEDGF/p75 DNA integration, Eu/Cy5; at 3.7 µM; active compounds read high.

| Compound | inhibition |
| --- | --- |
| Cc1ccc(-c2nn(-c3ccccc3)cc2/C=C2\SC(=S)N(CCCCCC(=O)O)C2=O)o1 | 13.6% (active) |
| COc1ccc(-n2c(COc3ccccc3)nnc2SCC(=O)Nc2ccc3c(c2)OCO3)cc1 | -0.67% |
| CCCCOCCCNC(=O)C[C@H]1C[C@@]2(C(=O)OC)C(=C[C@H](COCc3ccccc3)O[C@@H]2C)N(Cc2cccc3ccccc23)C1=O | -2.14% |
| CN(C(N)=NC(=O)/C=C/c1ccccc1)C(C#Cc1ccccc1)Cc1ccccc1 (configuration not stated) | 2.02% |
| Cc1ccc(C)c(-c2nnc(NC(=O)CS(=O)(=O)c3ccccc3)o2)c1 | -2.12% |
| CC(C(=O)Nc1ccc(S(=O)(=O)N2CCCC2)cc1)N(C)Cc1ccc(F)cc1 (configuration not stated) | -5.41% |
| Cc1ccc(C(=O)N(Cc2ccccn2)CC2CCCO2)cc1 (configuration not stated) | -1.5% |
| Fc1ccc2nc(COCc3nc4ccc(F)cc4[nH]3)[nH]c2c1 | 0.7% |
| O=C(CSc1nnc(-c2ccccn2)n1-c1ccccc1)Nc1ccc2cn[nH]c2c1 | 3.75% |
| O=C(Nc1ccccc1C(=O)N1CCCCC1)c1ccco1 | 6.1% |
| O=C(OC12CCCN(C1)/C(=C/c1cccnc1)C2)C1CCCC1 (configuration not stated) | -0.68% |
| CCOC(=O)N1CCN(C(=O)C[C@H]2C[C@@]3(C(=O)OC)C(=C[C@H](C(C)(C)C)O[C@@H]3C)N(Cc3ccc(Cl)cc3Cl)C2=O)CC1 | -2.55% |
| COCCNC(=O)c1cc2c(Br)ccc(Br)c2nc1N | -5.17% |
| O=S(=O)(Cc1noc(-c2ccc(OC(F)(F)F)cc2)n1)c1ccc(F)cc1 | 0.93% |
| O=C(NNC(=O)c1ccccc1O)c1ccccc1O | 27.2% (active) |
| CC(=O)Nc1ccc(C(=O)Nc2nc(-c3cc(C)n(Cc4ccccc4)c3C)cs2)cc1 | 17.7% (active) |
| Cc1cc(C)n2ncc(C(=O)Nc3ccc4c(c3)OCCO4)c2n1 | 1.44% |
| COc1cc(-c2nnc(NC(=O)C3=COCCO3)o2)cc(OC)c1OC | 5.65% |
| CCOC(=O)c1[nH]c(C)c(C(=O)OCC(=O)N2c3ccccc3CC2C)c1C (configuration not stated) | 0.57% |

| Compound | inhibition |
| --- | --- |
| CN(C)c1ccc(NC(=O)NC2CCCCN(Cc3ccc(Cl)cc3)C2=O)cc1 (configuration not stated) | 6.63% |
| O=C(COC(=O)Cc1ccc(Br)cc1)Nc1ccc(N2CCOCC2)cc1 | -6.57% |
| CC(C)CSc1nnc(-c2cccnc2)n1Cc1ccccc1 | 1.09% |
| COc1ccc2[nH]c3c(C)c4cc[n+](C)cc4c(C)c3c2c1 | 28% (active) |
| CCOC(=O)[C@]12CCCC=C1N(Cc1ccc(OC)cc1)C(=O)[C@@H]2CC(=O)NCc1cccs1 | 0.74% |
| CSc1nc(N)c(C#N)c(-c2ccccc2Cl)c1C#N | 30.9% (active) |
| Cc1ccc(C2=CCN(C)C(=O)N2c2ccc(Cl)cc2)cc1 | 0.69% |
| CC(C)CNc1cccc2c1S(=O)(=O)N(Cc1cn(Cc3ccc(Cl)cc3)nn1)Cc1ccccc1O2 | 4.9% |
| CCC(=O)Nc1ccc2c(c1)C(=O)N(C)[C@@H]1CC[C@@H](CC(=O)NCCc3ccccc3)O[C@H]1CO2 | -2.65% |
| O=C(NC1CCCCC1)N1CCc2[nH]c3ccccc3c2C1 | 35.1% (active) |
| COc1ccccc1C1CC(=O)n2c(nc(-c3ccccc3)c2-c2ccccc2)S1 (configuration not stated) | -1.14% |
| CCOC(=O)/C(C#N)=C\c1c(C)cc(C)c(COC(C)=O)c1C | 15.8% (active) |
| O=C1C=CC(=O)N1c1ccc(N2CCCCC2)cc1 | 14.3% (active) |
| Clc1ccc(-n2c(COc3ccccc3)nnc2SCc2nc3ccccc3[nH]2)cc1 | -0.48% |
| O=C(Nc1cc(F)cc(F)c1)OC1CCC12CCC(c1ccccc1)CC2 (configuration not stated) | -2.65% |
| COC(=O)C1CN(Cc2cn(Cc3ccc(F)cc3)nn2)CCS(=O)(=O)N1Cc1ccc(Cl)cc1 (configuration not stated) | 0.07% |
| O=C(Nc1c(-c2ccccc2)nc2c(Br)cc(Br)cn12)c1ccco1 | 1.6% |
| C=CCn1c(SCC(=O)CC(=O)OCC)nc2cc(C(=O)N3CCC(C(N)=O)CC3)ccc2c1=O | -1.71% |
| O=C(NCc1ccco1)C1CCCN(S(=O)(=O)c2ccc(Cl)s2)C1 (configuration not stated) | -0.9% |

| Compound | inhibition |
| --- | --- |
| O=C(CO/N=C/c1ccccc1O)NNC(=O)c1ccccc1Cl | 3.91% |
| O=C(CSc1nc2ccccc2n1Cc1ccccc1)NNC(=S)Nc1ccccc1 | 5.2% |
| Cc1nc2ccccc2n1C(=O)N1CCOCC1 | -1.41% |
| COC(=O)[C@]12C[C@H](CC(=O)N3CCOCC3)C(=O)N(Cc3ccc(Cl)cc3Cl)C1=C[C@H](C(C)C)O[C@@H]2C1CC1 | -2.5% |
| Cc1c(Cl)cnc(NC(=O)COC(=O)C2CCCC2)c1Cl | 3.73% |
| CC(C)(C)c1ccc(C(=O)Nc2cc(Cl)c(Br)cc2C(=O)O)cc1 | 5.86% |
| CCOC(=O)c1ccn(-c2nc(-c3ccco3)cc(C(F)(F)F)n2)n1 | -1.1% |
| COC(=O)[C@]12C[C@H](CC(=O)NCCc3ccccc3OC)C(=O)N(Cc3ccco3)C1=C[C@H](C(C)C)O[C@@H]2C1CC1 | -0.43% |
| COc1ccc(CN(CCN2CCOCC2)C(=O)c2ccc(C)cc2)cc1OC | -0.71% |
| CCC[C@H]1C(=O)CC[C@@]23CCCN2C(=O)CCC[C@@H]13 | 0.78% |
| O=S1(=O)c2c(NCc3ccco3)cccc2Oc2ccccc2CN1Cc1cn(Cc2cccc(C(F)(F)F)c2)nn1 | -4.08% |
| CCCNC(=O)C1(C)CCN1C(=O)Cc1ccc(-c2ccccc2)cc1 (configuration not stated) | 0.51% |
| CCOc1ccc(N(CC(=O)Nc2c(C)n(C)n(-c3ccccc3)c2=O)S(=O)(=O)c2ccc(Cl)s2)cc1 | 2.7% |
| O=C(NCCc1c[nH]c2ccccc12)OCc1cn(-c2c(F)cccc2F)nn1 | 4.42% |
| O=C(CSc1nnc2c(n1)[nH]c1ccccc12)NC1CCCCC1 | 4.55% |
| O=C(CN1CCN(S(=O)(=O)c2cc(Cl)ccc2Cl)CC1)c1ccc(O)c(O)c1 | 50.6% (active) |
| COc1ccc(C(=O)CSc2nnc(-c3cnccn3)n2-c2ccc(C)cc2)cc1 | 0.86% |
| O=C(OC1CC2CC1[C@H]1CCCCN1C2=O)N1CCOCC1 (some centres not stated) | -2.09% |
| CCOC(=O)c1c(C)oc2cc(Sc3ccccc3)c(O)c(O)c12 | 23.4% (active) |

Source: PubChem BioAssay AID743269 (The Scripps Research Institute Molecular Screening Center, 2014)
